± gives the standard deviation of the averaged measurements.
tested on: HEK293FT dCK*-only; test: relative growth in counter assay (no AraC = 100%, AraC + DMSO = 0%); higher = more growth rescue independent of IKZF1; settings: compound concentration: 5 uM; AraC concentration: 0.3 uM; overnight pretreatment + 4 days AraC
Procedure, shortened: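 HEK293FT cells carrying only an engineered kinase construct were plated at 300 per well (384-well) and given 5 μM compound 2 h later. Following overnight at 37 °C, a nucleoside suicide substrate (0.3 μM) plus medium was added for 4 days. Hoechst 33342-stained nuclei were imaged and counted on day 5, with 100% assigned to wells without suicide substrate and 0% to substrate plus vehicle on each plate.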

| SMILES | relative growth in counter assay |
| --- | --- |
| CCCCCCC[n+]1ccc(-c2cc[n+](CCCCCCC)cc2)cc1 | -12.3% |
| COc1cc2cc(c1Cl)N(C)C(=O)C[C@H](OC(=O)C(C)C)[C@]1(C)O[C@H]1[C@H](C)[C@@H]1C[C@@](O)(NC(=O)O1)[C@H](OC)/C=C/C=C(\C)C2 [Ansamitocin P-3] | -34.3% |
| COC(=O)[C@@]12OC[C@]34[C@H]([C@@H](O)[C@@H]1O)[C@@]1(C)CC(=O)C(O)=C(C)[C@@H]1C[C@H]3OC(=O)[C@H](OC(=O)/C=C(\C)C(C)C)[C@@H]24 [Bruceantin] | -34.9% |
| O=c1[nH]c2ccccc2n1CCCN1CCC(n2c(=O)[nH]c3cc(Cl)ccc32)CC1 | -4.05% |
| CO[C@H]1[C@H](O)[C@H](O[C@H]2CC[C@@]3(C=O)[C@H](CC[C@@H]4[C@@H]3CC[C@]3(C)[C@@H](C5=CC(=O)OC5)CC[C@]43O)C2)O[C@@H](C)[C@@H]1O [Peruvoside] | -34.2% |
| O=[N+]([O-])c1cc(O)c(O)c([N+](=O)[O-])c1 | 2.01% |
| CCCCCCCCCCC(=O)O[C@H]1CC[C@H]2[C@@H]3CCC4=CC(=O)CC[C@]4(C)[C@H]3CC[C@]12C [Testosterone (undecanoate)] | 4.31% |
| CC(C)[C@]12O[C@H]1[C@@H]1O[C@]13[C@]1(O[C@H]1C[C@H]1C4=C(CC[C@@]13C)C(=O)OC4)[C@@H]2O [Triptolide] | -34% |
| CO[C@@]12C(=COC(N)=O)c3c(O)c(N)c(C)c(O)c3N1C[C@@H]1N[C@@H]12 [Mitomycin C] | -25.9% |
| CO[C@H]1C[C@H](O[C@H]2CC[C@@]3(C)[C@H](CC[C@@H]4[C@@H]3CC[C@]3(C)[C@@H](C5=CC(=O)OC5)[C@@H](OC(C)=O)C[C@]43O)C2)O[C@@H](C)[C@@H]1O [Oleandrin] | -35% |
| CC(C)C[C@H](NC(=O)[C@@H](O)[C@H](N)Cc1ccccc1)C(=O)NCCOCCOCCOCC(=O)O[C@H]1CC[C@H]2[C@@H]3CC[C@H]4CC(=O)CC[C@]4(C)[C@H]3CC[C@]12C.O=C(O)C(F)(F)F [PROTAC AR Degrader-4 (TFA)] | 12.3% |
| COc1cc([C@@H]2c3cc4c(cc3[C@H](O)[C@H]3COC(=O)[C@H]23)OCO4)cc(OC)c1OC | -33.7% |
| C[C@]12CC[C@H](O)C[C@H]1CC[C@@H]1[C@@H]2CC[C@]2(C)[C@@H](C3=CC(=O)OC3)CC[C@]12O [digitoxigenin] | -34.6% |
| CCCCCCCCCCCCCCCC[n+]1ccccc1 | -34.4% |
| C[C@H]1CCC/C=C/C2C[C@H](O)C[C@H]2[C@H](O)/C=C/C(=O)O1 (some centres not stated) [brefeldin-a] | -32.6% |
| c1ccc2c(c1)Sc1ccccc1N2CC1CN2CCC1CC2 (configuration not stated) [levomequitazine] | -5.25% |
| CCC(C)[C@H]1O[C@]2(C=C[C@@H]1C)C[C@@H]1C[C@@H](C/C=C(\C)[C@@H](OC3C[C@H](OC)C(O[C@H]4C[C@H](OC)[C@@H](O)[C@H](C)O4)[C@H](C)O3)[C@@H](C)/C=C/C=C3\CO[C@@H]4[C@H](O)C(C)=C[C@@H](C(=O)O1)[C@]34O)O2 (some centres not stated) [ABAMECTIN (avermectin B1a shown)] | -8.1% |
| O=C1c2ccccc2C(=O)c2ccccc21 [anthraquinone] | 0.57% |
| O=c1c2ccccc2[se]n1-c1ccccc1 | -8.59% |

| SMILES | relative growth in counter assay |
| --- | --- |
| C(=C\c1ccccc1)/CN1CCN(CCOC(c2ccccc2)c2ccccc2)CC1 | -4.14% |
| C=C1[C@@H](C)[C@H]2[C@H](Cc3ccccc3)NC(=O)[C@]23OC(=O)/C=C/[C@H](O)CCC[C@@H](C)C/C=C/[C@H]3[C@@H]1O [Cytochalasin B] | -30.2% |
| ClC(C=C3)=C(Cl)C=[C@@]3[C@H]2C1=CC=CC=C1[C@H](NC)C2 [indatraline] | 0.14% |
| NCC1(CC(=O)O)CCCCC1 | -10.5% |
| CCCCC1(C2CCCC2)Cc2cc(OCCCC(=O)O)c(Cl)c(Cl)c2C1=O (configuration not stated) | 2.86% |
| O=C(CCCN1CCC2(CC1)C(=O)NCN2c1ccccc1)c1ccc(F)cc1 [spiperone] | -1.41% |
| Oc1c(I)cc(I)cc1I | 4.58% |
| COC[C@H]1OC(=O)c2coc3c2[C@@]1(C)C1=C(C3=O)[C@@H]2CCC(=O)[C@@]2(C)C[C@H]1OC(C)=O [Wortmannin] | 0.96% |
| OC1=[C@]([C@]2=C(O)C(C(C=O)=C(O)C(O)=C3C(C)C)=C3C=C2C)C(C)=CC4=C1C(C=O)=C(O)C(O)=C4C(C)C [gossypol] | -34.8% |
| O=c1[nH]c2ccccc2n1C1CCN(CCCC(c2ccc(F)cc2)c2ccc(F)cc2)CC1 [Pimozide] | -9.38% |
| Cc1cc(O)c2c(=O)c3c(O)cc(O)c4c5c(O)cc(O)c6c(=O)c7c(O)cc(C)c8c1c2c(c34)c(c78)c65 [Hypericin] | -9.3% |
| CC[C@H]1CN2CCc3cc(OC)c(OC)cc3C2C[C@@H]1CC1NCCc2cc(OC)c(OC)cc21 (some centres not stated) | -34.9% |
| CN(C)C(=S)SSC(=S)N(C)C | -35.1% |
| COc1ccc2c(c1)/C(=C/c1cnc[nH]1)C(=O)N2 | -21.6% |
| CC[C@@H](C(=O)O)C1CC[C@H](C)C([C@@H](C)[C@H](O)[C@H](C)C(=O)[C@H](CC)C2O[C@]3(C=C[C@@H](O)[C@]4(CC[C@@](C)(C5CC[C@](O)(CC)[C@H](C)O5)O4)O3)[C@H](C)C[C@@H]2C)O1 (some centres not stated) [Salinomycin (Procoxacin)] | -10.3% |
| C[C@]12CC[C@H](O)C[C@H]1CC[C@@H]1[C@@H]2C[C@@H](O)[C@]2(C)[C@@H](C3=CC(=O)OC3)CC[C@]12O [Digoxigenin] | -33.8% |
| Fc1ccc(C(OCCN2CCN(C/C=C/c3ccccc3)CC2)c2ccc(F)cc2)cc1 | 4.29% |
| COc1cc2c(c(OC)c1OC)-c1ccc(OC)c(=O)cc1[C@@H](NC(C)=O)CC2 [Colchicine] | -33.57 ± 0.13% |

— the supplement of paper PMC12340641
